AMPAR-TARP mod – modulates AMPAR-stargazin complexes. O88602+P19491. HEK293 GluA2+stargazin, membrane potential dye (FDSS), glutamate EC50; hits were called plate by plate, in both directions. calls only at 30 µM. 40,000 tested, 3.5% active;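 active means any of four per-well response measures lying three or more SD from its plate-wide compound average, in either direction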
GIRK2 act – Activates human GIRK2-containing potassium channels; 34,000 tested, under 10 active; AID 1259324; HEK293 GIRK2/NPY4 cells, thallium flux fluorescence; activation (% efficacy), % for hits at 37.5 µM; P48051;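 active means primary screen hit, no activity in plain HEK293 cells, and in GIRK2-only cells above 5% efficacy rising with concentration; inactive means the rest, including fluorescent compounds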;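 further: efficacy is normalized control-subtracted fluorescence 15 s after thallium addition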
Target sequence (P48051 whole entry, looked up): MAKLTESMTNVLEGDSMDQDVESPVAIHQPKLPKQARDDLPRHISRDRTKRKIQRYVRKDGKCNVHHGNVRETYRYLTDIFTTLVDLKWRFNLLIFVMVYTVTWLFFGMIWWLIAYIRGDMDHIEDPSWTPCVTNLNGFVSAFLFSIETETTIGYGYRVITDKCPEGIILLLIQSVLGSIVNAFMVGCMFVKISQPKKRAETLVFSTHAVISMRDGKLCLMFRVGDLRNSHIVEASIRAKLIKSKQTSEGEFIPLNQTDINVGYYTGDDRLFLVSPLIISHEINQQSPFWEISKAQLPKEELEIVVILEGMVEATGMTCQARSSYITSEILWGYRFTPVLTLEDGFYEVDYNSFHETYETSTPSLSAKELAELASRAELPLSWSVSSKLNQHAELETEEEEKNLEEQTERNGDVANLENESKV
* = called active by the depositor; ! = not confirmed by another sample. This excerpt belongs to a sample that is enriched for hits.

What do the screens show for `COc1cc(CSc2c(CC(C)C)cnc3c2c(=O)n(C)c(=O)n3C)cc(OC)c1`?
AMPAR-TARP mod: active

Results for CCOc1ccccc1-n1c(C)c(C)n2c3c(=O)n(C(C)C(C)=O)c(=O)n(C)c3nc12 (centres undefined) ?
AMPAR-TARP mod: inactive

How did COc1ccc(C)cc1S(=O)(=O)N1CCN(c2ccc(-c3ccccc3)nn2)CC1 do in these assays?
AMPAR-TARP mod: inactive; GIRK2 act: inactive

How did COc1ccccc1CNC(=O)CCc1csc(NC(=O)c2ccc(Cl)cc2)n1 do in these assays?
AMPAR-TARP mod: active; GIRK2 act: inactive

What do the screens show for `Cc1ccccc1-c1cn(CC(=O)Nc2cccc(C)c2C)nc1N1CCOCC1`?
GIRK2 act: inactive

What do the screens show for `CCOc1ccc2nc(N(CCN3CCOCC3)C(=O)c3ccc(C#N)cc3)sc2c1`?
AMPAR-TARP mod: inactive

How did COc1ccc(S(=O)(=O)N2CCCc3cc(NC(=O)c4ccc(C)cc4)ccc32)cc1 do in these assays?
AMPAR-TARP mod: inactive

How did CCN1C(=O)c2cccc3c(NC(=O)Cc4ccc(S(C)(=O)=O)cc4)ccc1c23 do in these assays?
AMPAR-TARP mod: inactive

What do the screens show for `Cc1ccccc1NC(=O)NCCNc1ccc(Nc2ccccn2)nn1`?
AMPAR-TARP mod: inactive; GIRK2 act: inactive

How did Cc1ccc(N2CCCS2(=O)=O)cc1NC(=O)Nc1ccc(Cl)c(Cl)c1 do in these assays?
AMPAR-TARP mod: inactive; GIRK2 act: inactive

Results for CC1C(=O)NCCN1C(=O)CCCSc1ccc(Cl)cc1 (centres undefined) ?
GIRK2 act: inactive

Results for O=C(NCc1n[nH]c(=O)c2ccccc12)c1ccc(Br)o1 ?
AMPAR-TARP mod: inactive; GIRK2 act: inactive

How did C=CCn1c(SCC(=O)NCc2ccco2)nc2scc(-c3ccccc3Cl)c2c1=O do in these assays?
AMPAR-TARP mod: active; GIRK2 act: inactive

What do the screens show for `O=C(CCSc1ccccc1)Nc1cc(-c2cccs2)nn1CCO`?
AMPAR-TARP mod: active; GIRK2 act: inactive

Results for CN1CC(c2nc3ccccc3n2Cc2ccccc2F)CC1=O (centres undefined) ?
AMPAR-TARP mod: inactive

How did COc1ccc(OCC(O)Cn2c(N3CCN(C)CC3)nc3c2c(=O)n(C)c(=O)n3C)cc1 (centres undefined) do in these assays?
AMPAR-TARP mod: active

How did CCc1ccc(OC)c(S(=O)(=O)Nc2ncccc2C)c1 do in these assays?
GIRK2 act: inactive

Results for O=C1CC(c2nc3ccccc3n2Cc2ccc(F)cc2)CN1Cc1ccc(F)cc1 (centres undefined) ?
AMPAR-TARP mod: inactive

Results for Cc1cc(C)c2sc(NC(=O)/C=C\c3ccccc3)nc2n1 ?
AMPAR-TARP mod: active; GIRK2 act: inactive

Results for COc1cc([N+](=O)[O-])ccc1NC(=O)c1ccc(=O)n(Cc2ccccc2Cl)c1 ?
AMPAR-TARP mod: inactive; GIRK2 act: inactive

What do the screens show for `Cc1nn(-c2ccc(F)cc2)c2ncc(C(=O)NCCCn3ccnc3)c(Cl)c12`?
AMPAR-TARP mod: active

Results for COc1cn(-c2ccc(F)cc2)nc1C(=O)NCCCn1ccnc1 ?
AMPAR-TARP mod: active; GIRK2 act: inactive

How did O=C(Cc1ccc(NC(=O)c2cnc3ccccc3n2)cc1)NCC(F)(F)F do in these assays?
GIRK2 act: inactive

What do the screens show for `CC(=O)Nc1ccc(NC(=O)c2ccc(COc3ccccc3)o2)cc1`?
AMPAR-TARP mod: inactive

How did COc1ccc2nc(-c3ccc(C)c(NS(=O)(=O)c4ccc(C(C)=O)cc4)c3)cn2n1 do in these assays?
AMPAR-TARP mod: active; GIRK2 act: inactive

How did O=C(NCC(c1cccs1)N1CCOCC1)c1c(F)cccc1Cl (centres undefined) do in these assays?
AMPAR-TARP mod: inactive; GIRK2 act: inactive

How did CCN(CC)c1nc2c(c(=O)[nH]c(=O)n2C)n1CC(O)COc1ccc(C)c(C)c1 (centres undefined) do in these assays?
AMPAR-TARP mod: inactive

What do the screens show for `NC(=O)c1ccc(NC(=O)C(=O)NCc2ccco2)cc1`?
AMPAR-TARP mod: inactive; GIRK2 act: inactive

What do the screens show for `CC(=O)Nc1cccc(NC(=O)c2cc3c(=O)n(C)c(=O)n(C)c3s2)c1`?
AMPAR-TARP mod: active; GIRK2 act: inactive

Results for COC(=O)CN1CCN(c2nc3c(c(=O)[nH]c(=O)n3C)n2CCc2ccccc2)CC1 ?
AMPAR-TARP mod: inactive

What do the screens show for `CCSc1ccccc1C(=O)Nc1c2c(nn1CC(=O)NCCOC)CSC2`?
AMPAR-TARP mod: inactive; GIRK2 act: inactive

How did CN1CC(c2nc3ccccc3n2CCCc2ccccc2)CC1=O (centres undefined) do in these assays?
AMPAR-TARP mod: inactive

How did Cn1cccc1CN(C(=O)Cc1ccc(F)cc1)C1CC1 do in these assays?
GIRK2 act: inactive

What do the screens show for `CS(=O)(=O)N1CCCC1C(=O)Nc1ccc2sccc2c1` (centres undefined)?
AMPAR-TARP mod: inactive; GIRK2 act: inactive

What do the screens show for `Cc1cccc(C)c1NC(=O)CSc1nc(-c2sc(-c3ccccc3)nc2C)cc(=O)[nH]1`?
GIRK2 act: inactive

How did CCOC(=O)c1sc(NC(=O)CCCS(=O)(=O)c2ccc(OC)cc2)nc1C do in these assays?
AMPAR-TARP mod: inactive; GIRK2 act: inactive

How did COC(=O)c1ccc(NC(=O)CN2CCC(c3nnc(C)s3)CC2)cc1 do in these assays?
AMPAR-TARP mod: inactive; GIRK2 act: inactive

Results for Cc1nc(NCCNS(=O)(=O)c2cc(C)c(C)cc2C)cc(N2CCOCC2)n1 ?
GIRK2 act: inactive

How did CC(=O)c1cccc(NC(=O)Cc2cc(-c3cc4ccccc4o3)on2)c1 do in these assays?
AMPAR-TARP mod: inactive; GIRK2 act: inactive

What do the screens show for `CC(C)N1CCc2c(sc(NC(=O)c3ccc(Cl)s3)c2-c2nc3ccccc3s2)C1`?
AMPAR-TARP mod: active

What do the screens show for `Cc1cc(N2CC(C)OC(C)C2)nc2ccccc12` (centres undefined)?
AMPAR-TARP mod: active

Results for COc1ccc(CNC(=O)C(=O)Nc2cc(F)ccc2F)cc1 ?
AMPAR-TARP mod: inactive; GIRK2 act: inactive

Results for O=C(CS(=O)(=O)Cc1ccccc1)N1CCN(c2ccccc2)CC1 ?
AMPAR-TARP mod: inactive; GIRK2 act: inactive

Results for O=C(NCC(O)(c1ccccc1)C(F)(F)F)c1ccc(Cl)c(Cl)c1 (centres undefined) ?
AMPAR-TARP mod: inactive; GIRK2 act: inactive

What do the screens show for `CCc1cccc2sc(N3CCN(C(=O)CS(=O)(=O)Cc4ccccc4)CC3)nc12`?
AMPAR-TARP mod: inactive; GIRK2 act: inactive

What do the screens show for `COc1ccc(N(CC(O)CNCCC(C)C)S(=O)(=O)c2ccc(C)cc2)cc1` (centres undefined)?
AMPAR-TARP mod: active

Results for COc1ccc(CC(=O)Nn2cnc3c(cnn3-c3ccccc3)c2=O)cc1 ?
AMPAR-TARP mod: inactive; GIRK2 act: inactive

What do the screens show for `COCCNC(=O)C(=O)Nc1c2c(nn1-c1ccc(Cl)cc1)CS(=O)(=O)C2`?
AMPAR-TARP mod: active

How did Cc1cccc(Cn2c(C3CC(=O)N(C(C)(C)C)C3)nc3ccccc32)c1 (centres undefined) do in these assays?
AMPAR-TARP mod: active

What do the screens show for `CC(C)Sc1cccc(C(=O)Nc2nnc(-c3ccnn3C(C)C)o2)c1`?
AMPAR-TARP mod: inactive; GIRK2 act: inactive

Results for O=C(NCC(O)(c1cccs1)C1CC1)C1c2ccccc2Oc2ccccc21 (centres undefined) ?
AMPAR-TARP mod: active; GIRK2 act: inactive

Source: PubChem BioAssay (several laboratories)
